# Test results from PubChem BioAssay AID1626 (SRMLSC, 2009).
# The campaign covered roughly 220,000 compounds. About 2,000 (0.91%) were called active. Not shown: some 2% with an inconclusive outcome. These entries were drawn from the full list. Potency and affinity values are given separately. Unmarked numbers belong to inactive results. Cut-off read from the data, not from the text of the source: inconclusive = inhibition above about 80% without an active follow-up result; inactive = below that; test concentration not stated here.
# Assay: M. tuberculosis H37Rv growth inhibitors, H37Rv strain (AID 1626);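 note: bacteria incubated seven days before Alamar blue readout; 0% = bacteria only wells and 100% = bacteria with antibiotic wells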
# Settings: hits give high values, concentration not given here
row,Structure (SMILES),inhibition
1,Cc1ccc(C2NC(=O)CCC2[N+](=O)[O-])cc1 (stereo not drawn),1.52%
2,NS(=O)(=O)c1ccc(NC(=O)C(Sc2ccccc2)c2ccccc2)cc1 (stereo not drawn),2.33%
3,COc1cccc(CNC(=O)c2ccc3nc[nH]c3c2)c1,-1.98%
4,O=C(COc1ccc(Br)cc1)NCc1cn2ccccc2n1,-2.73%
5,NC1=NC(=O)/C(=C\C=C\c2ccccc2)S1,2.56%
6,CCCOc1ccc(/C=N/NC(=O)C(C)Sc2ccccn2)cc1OCC (stereo not drawn),4.45%
7,COc1cccc(/C=c2\s/c(=C\C(=O)C(C)(C)C)[nH]c2=O)c1,8.13%
8,Cc1cccc(/C=C2\CS/C(=C\c3cccc(C)c3)C2=O)c1,-5.7%
9,Cc1cc(NC(=O)C(=O)c2cn(C)c3ccccc23)no1,-4.05%
10,CCC(=O)Nc1cccc(C2=NOC3(C2)C[C@@H](C(N)=O)N(C(=O)C2(C)CC2)C3)c1 (stereo partly drawn),-7.53%
11,O=C(COC(=O)c1ccc(Br)cc1)NCCN1C(=O)CSC1=O,-0.22%
12,O=C(CN1C(=O)c2cccc3cccc1c23)Nc1ccccc1C(=O)NCc1ccco1,-8.25%
13,COc1ccc(C2C(C(=O)Nc3ccc4c(c3)OCCO4)c3ccccc3C(=O)N2C)cc1 (stereo not drawn),-5.2%
14,CC1=C(C(=O)Nc2ccccc2C)C(c2cccs2)NC(=S)N1 (stereo not drawn),-1.29%
15,O=S(=O)(c1ccc(Cl)cc1)c1snnc1-c1ccccc1,-9.09%
16,O=S(=O)(c1ccc(F)cc1)c1snnc1-c1ccccc1,-0.36%
17,O=C(CNC(=S)N(Cc1ccccc1F)C1CCCCC1)NC1CC1,-3.6%
18,O=C(Nc1ccc2sccc2c1)c1ccc(Cl)s1,59.4%
19,Cc1ccc(/C=C/C(=O)Nc2ccc([N+](=O)[O-])cc2)o1,6.87%
20,O=C(O)/C=C/c1ccc([N+](=O)[O-])o1,7.14%
21,CCOC(=O)/C=c1\s/c(=C(\C#N)C(N)=O)n(-c2ccccc2)c1=O,2.26%

row,Structure (SMILES),inhibition
1,COc1cc(/C=N/NC(=O)c2cnccn2)cc(OC)c1OC,-6.81%
2,CC1(C)CCCC2=C1CC1C(=O)N(N)C(=O)C1C2 (stereo not drawn),2.05%
3,Cc1ccc(Nc2ccccc2)cc1,6.23%
4,COc1ccc(Nc2ccc(OC)cc2)cc1,47%
5,Cc1ccc(Nc2ccc(C(=O)O)cc2N)cc1,-7.86%
6,Nc1ccccc1Nc1cccc(C(F)(F)F)c1,6.41%
7,c1ccc(Nc2cccc3c(Nc4ccccc4)cccc23)cc1,-3.47%
8,COc1ccc(Nc2cccccc2=O)cc1,1.3%
9,FC(F)(F)c1nc2ccccc2nc1N/N=C/c1c(Cl)cccc1Cl,9.85%
10,COCCN(C(=S)Nc1ccc(C)cc1C)C(C)c1ccco1 (stereo not drawn),-7%
11,CSc1ncccc1C(=O)OCC(=O)c1ccccc1Br,-4.85%
12,CCOC(=O)c1cc(NC(=O)N2CCOCC2)c(C)nc1C,-1.72%
13,CC(C)CNc1cc(N2CCCC2)ccc1[N+](=O)[O-],4.85%
14,CCCCCSc1nc2c(c(=O)[nH]c(=O)n2C)n1C,11.1%
15,C/C(=C\C(=O)c1ccc(Br)cc1)NCc1ccc(C)cc1,4.34%
16,CCOc1cc(S(=O)(=O)N2CCOCC2)ccc1F,-1.04%
17,CC(C)[C@H](NS(=O)(=O)/C=C/c1ccccc1)C(=O)OCC(=O)NC(N)=O,0.26%
18,CC(Cn1cnc2ccccc21)C(=O)O (stereo not drawn),-0.91%
19,Cc1cc(C)c(C(=O)Nc2ccc(C)c(C)c2)c(CC(C)(C)C(=O)O)c1,-5.76%
20,CC(NC(=O)COC(=O)/C=C/c1cccc(C(F)(F)F)c1)c1ccccc1 (stereo not drawn),5.27%
21,O=C1N=C(N2CCN(c3ccccc3)CC2)SC1Cc1ccccc1 (stereo not drawn),1.7%

row,Structure (SMILES),inhibition
1,O=C(Nc1ccccc1)N1CCCC1c1cccs1 (stereo not drawn),-1.63%
2,CC(=O)CSc1ccc(-c2nc3cc(C)c(C)cc3[nH]2)cn1,11.7%
3,Cc1ccc2nc(-c3ccc(SCC(=O)O)nc3)[nH]c2c1,4.36%
4,Cc1cc2nc(-c3ccc(SCC(=O)NC(C)C)nc3)[nH]c2cc1C,1.74%
5,Cc1ccc2nc(-c3ccc(SCC(=O)Nc4nc(C)cs4)nc3)[nH]c2c1,0.98%
6,Cc1nc(NC(=O)CSc2ccc(-c3nc4ccccc4[nH]3)cn2)sc1C,-0.38%
7,CCc1nnc(NC(=O)CSc2ccc(-c3nc4ccccc4[nH]3)cn2)s1,-3.06%
8,Cc1ncoc1C(=O)N1CCc2c([nH]c3ccccc23)C1C1CCCCC1 (stereo not drawn),11.8%
9,CC(CS(=O)(=O)c1cccc2cccnc12)N1CCCCC1 (stereo not drawn),2.17%
10,CCNc1nc(NCc2ccccc2)nc(SCC(N)=O)n1,78.2%
11,COc1ccc(NC(=O)Nc2sc(=S)n(C)c2C)cc1,-3.18%
12,CCOc1nc(-c2ccc(OC)cc2)ccc1-c1noc(C)n1,6.32%
13,Cc1nn(-c2ccccc2)c(N2CCCC2)c1/C=N/NC(=O)C1CC1,1.71%
14,COC(=O)C1=C(C)NC(=O)CC1c1ccc(F)c(Br)c1 (stereo not drawn),13.5%
15,CCN(c1ccccc1)S(=O)(=O)c1ccc(C(=O)OC(C)C(=O)NCCC2=CCCCC2)cc1 (stereo not drawn),0.82%
16,COc1ccc(C(C(=O)NC2CCCCC2)N(C(=O)c2sc(C)nc2C)c2ccccc2)cc1 (stereo not drawn),1.23%
17,COc1ccc(C(C(=O)NC2CCCCC2)N(C(=O)c2sc(C)nc2C)c2ccc(OC)cc2)cc1 (stereo not drawn),78.9%
18,COc1ccc(N(C(=O)c2cnccn2)C(C(=O)NC2CCCCC2)c2ccc(O)cc2)cc1 (stereo not drawn),4.1%
19,COc1ccc(C(C(=O)NC2CCCCC2)N(C(=O)c2ccccn2)c2cccnc2)cc1 (stereo not drawn),-6.78%
20,O=C(O)c1cccc(NC(=O)c2ccc(Cl)c(S(=O)(=O)N3CCCCCC3)c2)c1,-5.92%
21,CCOc1ncccc1C(=O)OCc1ccc(C#N)cc1,4.57%
